PubChem BioAssay (NCATS)
Records with an inconclusive call do not appear. Calls of active or inactive are those of the source. Calls follow the shape of the dose curve; as a rule, active = well fitted curve in the direction sought with a large enough effect; inconclusive = small, poorly fitted or top-dose-only effect, or another doubt; inactive = no such curve, though single readings can be large; an effect the other way counts as inactive or inconclusive.

What was measured:
[1] = Quantitative High-Throughput drug screen in 47 multiple myeloma cell lines against the NCATS MIPE library collection: KMS20_JCRB cell viability assay (AID 1918973); also: nearly all actives have a fitted effect of over 45% in size; also: potency is read from the fitted curve at half-maximal effect
How it was run: (§1)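 Approved and investigational drugs from MIPE 4.0 were added by pin tool to 500 cells per well. After 48 hours at 37C, ATP-based CellTiter-Glo luminescence indicated remaining viability.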

[2] = Quantitative High-Throughput drug screen in 47 multiple myeloma cell lines against the NCATS MIPE library collection: NCIH929_DSMZ cell viability assay (AID 1918978); also: nearly all actives have a fitted effect of over 35% in size; also: potency is read from the fitted curve at half-maximal effect
How it was run: (§2)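 Plated at 500 cells per well, myeloma lines received MIPE 4.0 compounds by pin tool. Following 48 h culture at 37 °C, CellTiter-Glo luminescence gave viability relative to DMSO and media-only controls.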

[3] = Quantitative High-Throughput drug screen in 47 multiple myeloma cell lines against the NCATS MIPE library collection: MM1S_ATCC cell viability assay (AID 1918980); also: nearly all actives have a fitted effect of over 45% in size; also: potency is read from the fitted curve at half-maximal effect
How it was run: as §2

[4] = Quantitative High-Throughput drug screen in 47 multiple myeloma cell lines against the NCATS MIPE library collection: LP1_DSMZ cell viability assay (AID 1918982); also: nearly all actives have a fitted effect of over 35% in size; also: potency is read from the fitted curve at half-maximal effect
How it was run: as §2

[5] = Quantitative High-Throughput drug screen in 47 multiple myeloma cell lines against the NCATS MIPE library collection: KMS28PE_JCRB cell viability assay (AID 1918983); also: nearly all actives have a fitted effect of over 35% in size; also: potency is read from the fitted curve at half-maximal effect
How it was run: as §2

[6] = Quantitative High-Throughput drug screen in 47 multiple myeloma cell lines against the NCATS MIPE library collection: OCIMY5_PLB cell viability assay (AID 1918988); also: nearly all actives have a fitted effect of over 65% in size; also: potency is read from the fitted curve at half-maximal effect
How it was run: as §2

[7] = Quantitative High-Throughput drug screen in 47 multiple myeloma cell lines against the NCATS MIPE library collection: KMS27_JCRB cell viability assay (AID 1918970); also: nearly all actives have a fitted effect of over 30% in size; also: potency is read from the fitted curve at half-maximal effect
How it was run: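 ATP-based viability (CellTiter-Glo luminescence) is measured in cells treated 48 h with approved and investigational drugs at 37 °C. Controls are DMSO-only wells for full viability and media-only wells for none.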

[8] = Quantitative High-Throughput drug screen in 47 multiple myeloma cell lines against the NCATS MIPE library collection: KMS26_JCRB cell viability assay (AID 1918975); also: nearly all actives have a fitted effect of over 45% in size; also: potency is read from the fitted curve at half-maximal effect
How it was run: (§3)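 CellTiter-Glo luminescence (ATP) after 48 h compound exposure, 37C/5% CO2; 500 cells/well; MIPE 4.0 approved/investigational drugs pinned in; DMSO = 100%, media only = 0% viability.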

[9] = Quantitative High-Throughput drug screen in 47 multiple myeloma cell lines against the NCATS MIPE library collection: MOLP8_DSMZ cell viability assay (AID 1918977); also: nearly all actives have a fitted effect of over 45% in size
How it was run: as §2

[10] = Quantitative High-Throughput drug screen in 47 multiple myeloma cell lines against the NCATS MIPE library collection: OCIMY1_PLB cell viability assay (AID 1918979); also: nearly all actives have a fitted effect of over 35% in size; also: potency is read from the fitted curve at half-maximal effect
How it was run: as §2

[11] = Quantitative High-Throughput drug screen in 47 multiple myeloma cell lines against the NCATS MIPE library collection: KMS34_JCRB cell viability assay (AID 1918985); also: nearly all actives have a fitted effect of over 40% in size; also: potency is read from the fitted curve at half-maximal effect
How it was run: as §2

[12] = Quantitative High-Throughput drug screen in 47 multiple myeloma cell lines against the NCATS MIPE library collection: KMS12BM_JCRB cell viability assay (AID 1918971); also: nearly all actives have a fitted effect of over 35% in size; also: potency is read from the fitted curve at half-maximal effect
How it was run: as §3

[13] = Quantitative High-Throughput drug screen in 47 multiple myeloma cell lines against the NCATS MIPE library collection: Karpas25_ECACC cell viability assay (AID 1918968; also: nearly all actives have a fitted effect of over 35% in size; also: potency is read from the fitted curve at half-maximal effect)
How it was run: as §1

[14] = Quantitative High-Throughput drug screen in 47 multiple myeloma cell lines against the NCATS MIPE library collection: MM1R_ATCC cell viability assay (AID 1918981); also: nearly all actives have a fitted effect of over 35% in size; also: potency is read from the fitted curve at half-maximal effect
How it was run: as §2

[15] = Quantitative High-Throughput drug screen in 47 multiple myeloma cell lines against the NCATS MIPE library collection: KMS12PE_JCRB cell viability assay (AID 1918972); also: nearly all actives have a fitted effect of over 30% in size; also: potency is read from the fitted curve at half-maximal effect
How it was run: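 We plated 500 myeloma cells per well, pinned in MIPE 4.0 compounds, and incubated for 48 hours at 37C. ATP was then quantified with CellTiter-Glo, with DMSO and media-only wells defining 100% and 0%.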

[16] = Quantitative High-Throughput drug screen in 47 multiple myeloma cell lines against the NCATS MIPE library collection: L363_DSMZ cell viability assay (AID 1918984); also: nearly all actives have a fitted effect of over 40% in size; also: potency is read from the fitted curve at half-maximal effect
How it was run: as §2

[17] = Quantitative High-Throughput drug screen in 47 multiple myeloma cell lines against the NCATS MIPE library collection: MMM1_PLB cell viability assay (AID 1918976)
How it was run: as §2

[18] = Quantitative High-Throughput drug screen in 47 multiple myeloma cell lines against the NCATS MIPE library collection: KMS21BM_JCRB cell viability assay (AID 1918974); conditions: ATP luminescence, 48 h; viability: at 45.8 µM (top of the series) unless noted
How it was run: as §1

[19] = Quantitative High-Throughput drug screen in 47 multiple myeloma cell lines against the NCATS MIPE library collection: OCIMY7_PLB cell viability assay (AID 1918987); also: potency is read from the fitted curve at half-maximal effect; nearly all actives have a fitted effect of over 65% in size
How it was run: as §2

Measured: Potency

CCc1nc(N)nc(N)c1-c1ccc(Cl)cc1
inactive: [1] | [2] | [5] | [6]
active: [3] 16.6 µM | [4] 8.33 µM

CNC[C@@H](O)[C@@H](O)[C@H](O)[C@H](O)CO
inactive: [7] | [8] | [9] | [2] | [10] | [4] | [5] | [11]

CCCS(=O)c1ccc2nc(NC(=O)OC)[nH]c2c1 (stereo unspecified)
active: [12] 20.9 µM | [8] 10.5 µM | [4] 16.6 µM | [6] 16.6 µM
inactive: [7] | [2]

Nc1ccn([C@@H]2O[C@H](CO)[C@@H](O)C2O)c(=O)n1 (stereo partly specified)
active: [13] 1.48 µM
inactive: [7] | [12] | [14] | [5]

CC(C)c1nc(CN(C)C(=O)N[C@H](C(=O)N[C@@H](Cc2ccccc2)C[C@H](O)[C@H](Cc2ccccc2)NC(=O)OCc2cncs2)C(C)C)cs1
inactive: [7] | [15] | [16]
active: [12] 4.69 µM | [4] 16.6 µM | [11] 16.6 µM

CC(C)c1ccc2c(c1)c(SC(C)(C)C)c(CC(C)(C)C(=O)O)n2Cc1ccc(Cl)cc1
inactive: [7] | [10]
active: [12] 20.9 µM | [2] 26.4 µM | [3] 7.43 µM

CCCOc1ccc2nc(NC(=O)OC)[nH]c2c1
active: [13] 0.105 µM | [12] 0.0066 µM | [8] 1.05 µM | [17] 1.32 µM | [2] 1.48 µM | [14] 8.3 nM | [5] 6.6 nM | [11] 0.0059 µM | [6] 0.0026 µM

C[C@H](Cc1ccc(O)c(O)c1)[C@@H](C)Cc1ccc(O)c(O)c1
active: [13] 14.8 µM | [12] 16.6 µM | [8] 23.5 µM | [17] 6.62 µM | [2] 9.35 µM | [10] 18.7 µM | [3] 20.9 µM | [14] 20900 nM | [4] 18.7 µM | [16] 6.62 µM | [11] 16.6 µM | [6] 16.6 µM

COCCCN1CCC(NC(=O)c2cc(Cl)c(N)c3c2OCC3)CC1
inactive: [5] | [11]
active: [15] 16.6 µM | [16] 20.9 µM

OC(CN1CCN(c2cccc(Cl)c2)CC1)C(c1ccccc1)c1ccccc1 (stereo unspecified)
inactive: [2] | [16]
active: [3] 5.26 µM

CCCCc1ccc2nc(NC(=O)OC)[nH]c2c1
active: [13] 0.0235 µM | [12] 0.0093 µM | [8] 1.48 µM | [2] 0.935 µM | [14] 59 nM | [4] 0.0187 µM | [5] 14.8 nM | [11] 0.0148 µM | [6] 0.0037 µM

COc1ccc(C2(C#N)CCC(C(=O)O)CC2)cc1OC1CCCC1 (stereo unspecified)
inactive: [7] | [12] | [15] | [8] | [10] | [14] | [4] | [5] | [11]
active: [3] 26.4 µM

CC(S)C(=O)NCC(=O)O (stereo unspecified)
inactive: [9] | [2] | [10] | [14] | [6]

Cc1ccc(S(=O)(=O)NC(=O)NN2CC3CCCC3C2)cc1 (stereo unspecified)
active: [15] 26.4 µM | [1] 10.5 µM | [3] 20.9 µM

CCCCN(CCCC)CCC(O)c1cc2c(Cl)cc(Cl)cc2c2cc(C(F)(F)F)ccc12 (stereo unspecified)
inactive: [8] | [3] | [16]
active: [13] 14.8 µM | [12] 20.9 µM | [6] 11.8 µM

CC(=O)O[C@H]1C(=O)[C@@]2(C)C([C@H](OC(=O)c3ccccc3)[C@]3(O)C[C@H](OC(=O)[C@H](O)[C@@H](NC(=O)c4ccccc4)c4ccccc4)C(C)=C1C3(C)C)[C@]1(OC(C)=O)CO[C@@H]1C[C@@H]2O (stereo partly specified)
active: [10] 0.0187 µM
inactive: [12] | [1] | [8] | [2] | [3] | [14] | [4] | [6]

c1cnc2cc3c(cc2n1)C1CNCC3C1
inactive: [12] | [18] | [8] | [10] | [14] | [4] | [5] | [11] | [6]

O=C(NOCC1CC1)c1ccc(F)c(F)c1Nc1ccc(I)cc1Cl
active: [7] 4.18 µM | [12] 20.9 µM | [1] 0.59 µM | [2] 20.9 µM | [3] 23.5 µM | [16] 18.7 µM | [11] 23.5 µM

COc1ccccc1N1CCN(CCN(C(=O)C2CCCCC2)c2ccccn2)CC1
active: [15] 18.7 µM | [1] 5.26 µM | [2] 8.33 µM | [19] 7.43 µM
inactive: [13] | [12] | [8] | [4] | [11]
